Bioassay records as filed in PubChem BioAssay.
ABHD5 PLIN5 PPI – inhibitors of human ABHD5-perilipin-5 interaction; Q00G26+Q8WTS1; Split G. princeps luciferase complementation, luminescence, 4 h; inhibition, % at 4 µM; hit rate 0.78% among 360,000; AID 602281;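 active = inhibition above the mean inhibition across every tested compound plus 3 SD, cut at about 22% in these data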;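 also: 0% = DMSO only wells and the 100% control is not disclosed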
EWS-Fli inh – EWS/Fli transcriptional activity inhibition; AID 651661; hit rate 0.67% among 350,000; A673 NR0B1-luciferase reporter, viability-normalised; inhibition, % at 12.6 µM;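 active = mean inhibition of at least 50% after viability correction, with every replicate also passing that limit; inconclusive = mean reaches 50% but only one of two replicates passes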;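 also: firefly luciferase signal divided by Alamar Blue viability fluorescence both relative to DMSO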
PAX8 reporter – lowers PAX8-driven luciferase in RMG-I cells; RMG-I TPO-luciferase reporter, SteadyGlo, 24 h; inhibition, % at 12.6 µM; hit rate 1.2% among 360,000; AID 652154;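 active = mean replicate inhibition at least 60% with every replicate also reaching 60%; inconclusive = only one of the two criteria is met; inactive = mean below 60% and not all replicates reaching 60%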;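 also: luciferase light reporting Pax8 driven TPO promoter activity; plate controls were median of neutral control wells for no effect and mitoxantrone controls for full effect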
Shn3 inh set2 – reduces Shn3 3'UTR luciferase signal in osteoblasts. Clone20 osteoblast Shn3 3'UTR firefly luciferase, 24 h. inhibition, % at 12.5 µM. hit rate 0.52% among 360,000. AID 588674;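 active = mean inhibition of at least 75% with every replicate also reaching 75%; inconclusive = mean inhibition at least 75% but some replicate below; inactive = mean inhibition below 75%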;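 also: 0% = median of neutral control wells and 100% = pilot-screen positive control compound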
MITF TRPM1 inh – reduces MITF-dependent TRPM1 promoter luciferase signal; SK-MEL-5 TRPM1 promoter luciferase, 24 h; inhibition, % at 12.5 µM; hit rate 0.83% among 330,000; AID 488899;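 active = mean inhibition across replicates of 60% or more, whatever share of single replicates reaches that level; inconclusive = some that reach 60%, reason not given; inactive = mean inhibition across replicates below 60%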
Peg3 prom inh – reduces Peg3 promoter-driven luciferase expression in HeLa | HeLa PEG-Prom luciferase reporter, luminescence, overnight | inhibition, % at 20 µM | hit rate 1.7% among 360,000;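 active = inhibition of at least 50% at 20 µM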
Starred values were filed as active, the others as inactive; ? = inconclusive; / = no result shown; ! = not confirmed by another sample. Compounds with a hit are over-represented: about 3% of the library has one in this group of screens.

SMILES	ABHD5 PLIN5 PPI	EWS-Fli inh	PAX8 reporter	Shn3 inh set2	MITF TRPM1 inh	Peg3 prom inh
COC(=O)c1ccsc1NC(=O)CCS(=O)(=O)c1ccccc1	0	/	84*	6	4	7
CCCC#Cc1ccc([C@H]2[C@@H](CO)N3CCCCN(CC4CCOCC4)C[C@H]23)cc1	/	-4	0	/	/	/
CCOC(=O)c1cn(CC(=O)Nc2cccc(Cl)c2)nn1	3	4	-10	-5	2	17
C[C@H]1CCCCO[C@H](CN(C)Cc2ccc(C(F)(F)F)cc2)[C@@H](C)CN([C@@H](C)CO)C(=O)c2cc(NC(=O)Nc3ccc(F)cc3)ccc2O1	/	12	96*	/	/	/
O=C(C[n+]1ccc(C(=O)N/N=C/c2ccc(O)cc2)cc1)c1ccccc1	-3	/	-10	0	-8	-25
COc1cccc(S(=O)(=O)N2C[C@@H]3N[C@H](C2)C3c2ccc(-c3cccc(C)c3)cc2)c1 (stereo not given in full)	/	55*!	69*!	/	/	/
COC(=O)C1=C(C)N(Cc2ccc(C(F)(F)F)cc2)C(=NCc2ccc(C(F)(F)F)cc2)NC1c1cccc(F)c1 (stereo not given)	/	57*	33	/	/	/
C[C@@H]1CN([C@H](C)CO)C(=O)c2cc(C3=CCCC3)cnc2O[C@@H]1CN(C)C(=O)Nc1ccccc1	/	-3	-7	/	/	/
Cc1ccc(/C=C/C(=O)c2ccc([N+](=O)[O-])o2)cc1	/	64*	27	/	/	/
Cc1ccc(-n2nnnc2Sc2nc([N+](=O)[O-])nn2C)c(C)c1	-5	/	/	-35	73*	-1
CCc1ccc(CNC(=O)C2CCN(S(=O)(=O)N3CCCCC3)CC2)cc1	-6	-8	81*	-4	/	15
CCOc1ccc(NC(=O)NCCCn2c(C)nc3cc(C)c(C)cc32)cc1	1	/	15	52	10	16
O=[N+]([O-])c1ccc(S(=O)(=O)CC(CN2CCOCC2)N2CCOCC2)cc1 (stereo not given)	3	-7	12	6	28	-3
O=C1NC(c2cccc3ccccc23)Nc2ccc(Cl)cc21 (stereo not given)	-1	38	71*	26	42	-13
CCC(=O)N(C)C[C@H]1Oc2cc(C#CC(C)(C)O)ccc2S(=O)(=O)N([C@H](C)CO)C[C@@H]1C	/	-14	/	/	/	/
COc1ccc(NC(=O)N(C)C[C@@H]2Oc3cc(C#CCC(C)C)ccc3S(=O)(=O)N([C@@H](C)CO)C[C@@H]2C)cc1	/	2	65*	/	/	/
Cc1noc(C)c1S(=O)(=O)N(C)C[C@@H]1Oc2c(NS(=O)(=O)c3cn(C)cn3)cccc2C(=O)N([C@H](C)CO)C[C@H]1C	/	-5	/	/	/	/
CCC(=O)Nc1cc2nn(-c3ccc(C)cc3)nc2cc1C	0	77*	-118	50	60	62*
C[C@@H]1CN([C@H](C)CO)C(=O)c2cc(C#Cc3ccc(F)cc3)cnc2O[C@@H]1CN(C)C	/	-5	/	/	/	/
CO[C@@H]1CN(C)C(=O)c2cc(NC(=O)Nc3ccccc3F)ccc2OC[C@@H](C)N(C)C[C@@H]1C	/	0	/	/	/	/
O=[N+]([O-])c1ccc2c(c1)C(N1CCN(CCO)CC1)Cc1ccc(F)cc1S2 (stereo not given)	8	-3	21	11	/	34
COc1ccc2c3c([nH]c2c1)[C@H](CO)N(C(=O)C1CCCC1)CC31CN(C(=O)NC(C)C)C1	/	-6	-1	/	/	/
CC(Sc1nc2ccccc2c(=O)n1C)C(=O)N(C)C1CCCCC1 (stereo not given)	2	37	32	88*	27	10
Cc1ccc(S(=O)(=O)N2[C@H](c3ccc(Cl)cc3)CC(=O)[C@@H]3CN(S(=O)(=O)c4ccccc4C)[C@H](c4ccc(Cl)cc4)C[C@@H]32)cc1	-4	5	29	64	/	23
C[C@H]1CCCCO[C@@H](CN(C)C(=O)Nc2ccc(C(F)(F)F)cc2)[C@@H](C)CN([C@@H](C)CO)C(=O)c2cc(NS(=O)(=O)c3cccs3)ccc2O1	/	14	62*	/	/	/
Nc1cc2c3ccccc3ccc2c2ccccc12	-37	-72	-143	-108	-2	72*
O=C(CCl)N1c2ccccc2SCC1c1ccccc1 (stereo not given)	9	61*	14	15	79*	68*
NC(=O)c1cc(N2C(=O)C=CC2=O)ccc1Cl	-1	/	/	94*	3	30
CC1=[N+](C)c2c(ccc3cccnc23)C1(C)C	-18	20	85*	93*	-35	23
